GLS inhibitor: qHTS for Inhibitors of Glutaminase (GLS). Glutaminase kidney isoform, mitochondrial (Homo sapiens), O94925. GLS enzymatic activity, qHTS titration. Potency, µM (highest dose often 45.5 µM), inactives show top-dose activity change, negative = inhibition, usual class: inhibitors. 0.21% of 410,000 active
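Enzyme dispensed in phosphate buffer (45 mM, pH 8.2, 0.02% Tween-20), compounds pinned in, then 1 mM L-glutamine solution and the glutamate oxidase–HRP–Amplex Red mix added; fluorescence read immediately and again after 30 min at room temperature.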
mIDH1 inhibitor: qHTS for Inhibitors of mutant isocitrate dehydrogenase 1 (IDH1): qHTS | Isocitrate dehydrogenase [NADP] cytoplasmic (Homo sapiens), O75874 | IDH1-R132H enzyme, NADPH consumption, diaphorase/resazurin fluorescence | Potency, µM (doses to about 76.6 µM), without a hit: top-dose activity change, negative = inhibition, hits mostly inhibitors | 0.093% of 390,000 active; also: nearly all actives have a fitted effect of over 65% in size
Target sequence (O75874 whole entry R132H, stated change not applied): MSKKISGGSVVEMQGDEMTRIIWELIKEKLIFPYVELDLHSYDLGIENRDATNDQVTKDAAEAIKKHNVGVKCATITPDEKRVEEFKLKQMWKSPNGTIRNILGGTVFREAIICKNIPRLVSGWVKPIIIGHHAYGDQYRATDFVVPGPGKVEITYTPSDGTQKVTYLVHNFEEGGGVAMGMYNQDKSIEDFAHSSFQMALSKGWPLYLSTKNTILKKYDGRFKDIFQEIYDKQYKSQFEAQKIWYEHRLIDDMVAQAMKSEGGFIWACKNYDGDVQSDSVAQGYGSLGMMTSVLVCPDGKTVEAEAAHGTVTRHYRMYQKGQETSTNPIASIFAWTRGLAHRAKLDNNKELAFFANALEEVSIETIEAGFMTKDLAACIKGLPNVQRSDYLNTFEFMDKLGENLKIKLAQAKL
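IDH1-R132H (0.5 ug/mL) preincubated 30 min with compound, then NADPH (0.016 mM) and alpha-KG (2 mM) added; 80 min at RT, pH 7.5. Remaining NADPH coupled via diaphorase/resazurin to fluorescence (540/590 nm); concentration-response curves normalized to no-enzyme control.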
TrxR1 substrate: qHTS Assay for Substrates of Mammalian Selenoprotein Thioredoxin Reductase 1 (TrxR1): qHTS | purified TrxR1 substrate turnover, NADPH consumption readout | Potency, µM (series often up to 114 µM), for the others: top-dose activity change, negative = substrate turnover | 0.01% of 390,000 active | AID 588456, 2011; also: nearly all actives have a fitted effect of over 50% in size
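Rat TrxR1, dispensed at 90 nM, was prereduced with 400 uM NADPH (final) for 5 min at ~22 deg C, then incubated with compound 15 min before 400 uM selenite. A first-read NADPH fluorescence drop versus no-compound background flagged substrates.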
TrxR1 inh: qHTS Assay for Inhibitors of Mammalian Selenoprotein Thioredoxin Reductase 1 (TrxR1): qHTS. Thioredoxin reductase 1, cytoplasmic (Rattus norvegicus), O89049. recombinant rTrxR1, NADPH fluorescence consumption, selenite substrate. Potency, µM (top dose mostly 114 µM), for the others: at the top dose activity change, negative = inhibition, actives largely listed as inhibitors. 1% of 390,000 active; also: nearly all actives have a fitted effect of over 65% in size
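Rat TrxR1 (90 nM in the dispensed reagent) was pre-reduced with 400 uM NADPH for 5 min at room temperature, then incubated with compound for 15 min. After 400 uM selenite was added, NADPH fluorescence (Ex 340/Em 450 nm) was followed for 8 min.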
* hit, by the source's call; ? = inconclusive; · = not tested or not shown; ! = a repeat was not active; [ ] = dose if it differs, or a comment. This is a sample that favours compounds with a hit; in the whole collection about 1.2% have one here. Calls follow the shape of the dose curve; as a rule, active = well fitted curve in the direction sought with a large enough effect; inconclusive = small, poorly fitted or top-dose-only effect, or another doubt; inactive = no such curve, though single readings can be large; an effect the other way counts as inactive or inconclusive. % is scaled to controls: 0 for no effect and ±100 for the full control effect; potency is read from the fitted curve at half-maximal effect.

SMILES	GLS inhibitor	mIDH1 inhibitor	TrxR1 substrate	TrxR1 inh
COc1ccccc1CNC(=O)c1cnc(N(C)C)nc1	-0.2%	·	2.6%[57.1 µM]	5.3%[57.1 µM]
COCCN(C(=O)COC(=O)C12CC3CC(CC(O)(C3)C1)C2)c1c(N)n(Cc2ccccc2)c(=O)[nH]c1=O	5.8%	-4.8%	·	·
COc1ccc(N2C(=O)CC(Sc3nnc(-c4ccccc4F)n3C)C2=O)cc1 (stereo not drawn)	7.8%	-7.3%	0.3%	31.6µM*
COc1cc(/C=C/C(=O)/C=C(O)/C=C/c2ccc(O)c(OC)c2)ccc1O	35.5µM*!	-10.2%	-6.5%[57.1 µM]	-15.2%[57.1 µM]
C=CC(=O)c1ccc(CCCCCC)cc1	·	·	16.8%[57.1 µM]	12.6µM*
O=S(=O)(Nc1cccc2ccccc12)c1cccs1	21.9%	15.3%	2.6%	3.8%
CC1CCC/C(=C\Nc2ccc(O)cc2)C1=O (stereo not drawn)	18.9%	7.6%	-14.2%	20µM*
CN(C)c1ccc(/C=C2\C=Cc3ccccc32)c(F)c1	·	·	-8.5%[0.0914 µM]	-25.6%
Cc1oc(=O)c(NC(=O)c2ccc(Cl)cc2)cc1C(=O)c1ccccc1	8.7%	-3.7%	5.0%	?
CCCSS/C(CCO)=C(/C)N(C=O)Cc1cnc(C)nc1N	-5.1%	·	·	·
CC(C)(C)c1cc(CN(CCO)CCO)cc(C(C)(C)C)c1O	3.9%	3.4%	0.0%	3.55µM*
Cc1c(O)ccc(NC(=O)/C=C/c2ccccc2)c1C	17.8µM*	0.8%	9.5%[57.1 µM]	-0.7%[57.1 µM]
CCOc1ccc(NC(=O)c2oc3ccccc3c2NC(=O)c2c(F)cccc2F)cc1	4.3%	23.0%	19.3%	56.2µM*
CCCCN(C=O)c1c(CC)nc2ccc(C(=O)N3CCN(S(=O)(=O)CC)CC3)cn12	-0.3%	·	·	·
CCNC(=S)Nc1cc(OCC)c(NC(=O)c2ccco2)cc1OCC	3.5%	1.3%	-0.6%	11.8%
CN(C)c1cccc2c1C(=O)c1ccccc1C2=O	3.7%	9.8%	-13.7%	-12.0%
O=C(O)c1ccccc1N/N=C/c1c(Sc2nnnn2-c2ccccc2)nc2ccccn2c1=O	11.2µM*	-19.3%	-8.2%	?
O=C(c1ccoc1)N1CCC2(CC1)Oc1ccc(F)cc1C(=O)C21CC(c2ccc(Cl)cc2)=NO1 (stereo not drawn)	-1.9%	7.7%	-9.9%	70.8µM*
C[C@H](CO)N1C[C@H](C)[C@H](CN(C)S(=O)(=O)c2ccccc2F)OCc2cnnn2CCCC1=O	-4.0%	-0.3%	·	·
COc1cc(OC)c(C(=O)C=Cc2ccc(OC)c(OC)c2)c(OC)c1	-12.2%	-5.6%	-21.2%	?
CC(=O)c1ccc(N=C2C(=O)Nc3ccccc32)cc1	4.3%	26.1µM*	-5.0%	2.1%
O=C(Cn1ncc2c3ccccc3n(Cc3ccc(F)cc3)c2c1=O)NCc1ccccn1	-2.5%	-14.9%	7.1%	-12.1%
COc1ccc(-c2cc(C)nc3c(-c4ccc(OC)c(OC)c4)c(C)nn23)cc1	-6.7%	-1.5%	-11.8%	25.5%[11.4 µM]
O=C(CCNS(=O)(=O)c1ccc(Br)cc1)NC1CCCCC1	5.4%	-6.9%	0.9%	2.1%
Cn1ccnc1Sc1cc(NCCCO)c([N+](=O)[O-])c2nonc12	5.6%	4.8%	9.1%[57.1 µM]	?
SMILES	GLS inhibitor	mIDH1 inhibitor	TrxR1 substrate	TrxR1 inh
CC(C)(C)n1ncc2c(=O)n(Cc3cc(F)c(F)cc3Cl)cnc21	·	·	2.2%	8.9%[57.1 µM]
CCN(CC(=O)Nc1c(F)cccc1F)C(=O)c1ccc2ccccc2n1	1.9%	-6.9%	-2.8%[57.1 µM]	1.0%[57.1 µM]
O=C(CSc1nc2ccc(Cl)cc2[nH]1)N1CCN(C(=O)c2ccco2)CC1	-1.1%	2.2%	6.1%	15.8µM*
CO[C@@H]1[C@@H]([C@H](C)[C@@H]2O[C@@]3(CC[C@@](C)([C@H]4CC[C@@](C)([C@H]5O[C@H]([C@H]6O[C@](C)(O)[C@H](C)C[C@@H]6C)C[C@H]5O[C@H]5C[C@@H](OC)[C@H](OC)[C@@H](C)O5)O4)O3)C[C@@H](O)[C@@H]2C)O[C@@](O)(CC(=O)O)[C@H](C)[C@H]1OC	-1.5%	·	·	·
CCOC(=O)c1ccc(NC(=O)CCc2c(C)nc3c(c(C)nn3C)c2C)cc1	-1.1%	8.8%	0.5%	-0.8%
Cc1ccccc1-c1n[nH]c(=S)n1/N=C/C=C/c1ccco1	-11.9%	3.2%	-6.4%	3.98µM*
O=C(NCC1CCCO1)c1ccccc1NS(=O)(=O)c1ccc(Br)s1 (stereo not drawn)	11.5%	6.0%	0.2%	5.0%
Clc1ccc(C2Nc3cccc4cccc(c34)N2)cc1Cl	9.3%	8.9%	-0.6%	44.7µM*
Fc1cccc(Cl)c1C1Nc2cccc3cccc(c23)N1	20.1%	-2.7%	-3.9%	56.2µM*
C#CCNC(=O)C1=C[C@H](C(C)(C)C)C[C@H](OCc2ccc(CO)cc2)O1	6.8%	-3.2%	9.5%[57.1 µM]	4.2%[57.1 µM]
O=C(NC(Cc1ccccc1)C(=O)O)/C(=C/c1ccco1)NC(=O)c1cccc(Br)c1 (stereo not drawn)	17.8µM*	-0.6%	-4.0%	?
CC1=C(c2ccc(C)c(C)c2)S(=O)(=O)N(Cc2ccc(C(=O)NCc3cccc(C)c3)cc2)C1=O	-1.8%	2.0%	30.4%	26.2%
Cc1ccnc(NC(c2cc(C)ccc2O)c2ccc3cccnc3c2O)c1 (stereo not drawn)	?	·	3.0%	5.01µM*
Cc1ccnc2ccc3ccccc3c12	·	·	456.2%	89.1µM*
O=[N+]([O-])c1cc(S(=O)(=O)Nc2ccccc2)ccc1N1CCN(c2ccc(O)cc2)CC1	-3.9%	1.3%	-7.6%	7.9%
CC1(C)CC(NC(=O)c2ccc(Cl)c(Cl)c2)CC(C)(C)N1	-14.8%	0.0%	8.7%	37.2%
Cc1nn(-c2ccccn2)c2nc(-c3cccs3)cc(C(=O)NCc3ccco3)c12	1.8%	-5.2%	145.2%	-18.2%
Cc1nc([N+](=O)[O-])c(Sc2nc3ccccc3[nH]2)n1Cc1ccccc1	-2.5%	5.5%	-2.1%	3.55µM*
CCOc1cc(/C=C(\C#N)C(=O)Nc2ccccn2)ccc1O	-1.8%	3.7%	-1.0%	25.1µM*
CCN(CC)c1ccc(NC2=C(Cl)C(=O)c3ccccc3C2=O)cc1	2.6%	-1.1%	-11.0%	2.51µM*
ClCc1cc2ccccc2nc1Cl	1.5%	0.8%	7.3%[57.1 µM]	-59.5%
Nc1c(Cl)c(Cl)nc(C(=O)OCC(=O)NCc2ccccc2)c1Cl	-3.4%	-7.5%	-0.6%	15.6%
CCOC(=O)c1cc([N+](=O)[O-])c([N+](=O)[O-])cc1NC(C)=O	16.6%	3.6%	-5.4%[57.1 µM]	3.16µM*
COCCn1c(SCC(=O)c2ccc(Cl)cc2)nnc1C(C)C	-2.4%	-3.5%	8.0%	6.31µM*
CCCNC(=O)c1nnsc1S(=O)c1ccc(Cl)cc1 (stereo not drawn)	0.0%	9.8%	6.5%[57.1 µM]	0.562µM*
COc1ccc(/C=C(\C#N)C(=O)NC(C)c2ccccc2)cc1O (stereo not drawn)	4.0%	-3.3%	-6.7%	-19.0%
CCC(C)NC(=O)CS(=O)Cc1nc(-c2ccccc2C)oc1C (stereo not drawn)	-2.0%	0.0%	18.3%[57.1 µM]	7.08µM*
CC(C)CC1=C/C(=C/c2ccc(-c3ccccc3)o2)C(=O)O1	11.2µM*	-11.2%	71.7%	?
O=C(c1ccccc1)C(CN1CCCCC1)c1ccccc1 (stereo not drawn)	2.3%	-0.1%	4.3%	25.1µM*

Compound activity (PubChem BioAssay)
